What all share (test): NCI-60 one-dose screen, 48 h (100 = growth as untreated, 0 = no growth, -100 = all killed)
Details in all cases: 10 µM unless noted

The subject of assay [1] is SK-MEL-2 melanoma.
Assay [2] concerns EKVX NSCLC.
The subject of assay [3] is SN12C renal.
Assay [4] relates to UO-31 renal.
Assay [5] has as its system TK-10 renal.
The subject of assay [6] is ACHN renal.
Assay [7] relates to CAKI-1 renal.
The test system of assay [8] is A498 renal.
In assay [9] the test system is CCRF-CEM leukemia.
Assay [10] concerns MOLT-4 leukemia.
Assay [11] has as its system RPMI-8226 leukemia.
The subject of assay [12] is OVCAR-8 ovarian.
The subject of assay [13] is OVCAR-5 ovarian.
Assay [14] relates to OVCAR-4 ovarian.
Assay [15] relates to SK-OV-3 ovarian.
Assay [16] deals with IGROV1 ovarian.
The subject of assay [17] is OVCAR-3 ovarian.
For assay [18], the system named is HS 578T breast.
The subject of assay [19] is NCI/ADR-RES ovarian.

This is part of a sample that, as a whole, favours compounds with a hit. Of some 83,000 tested, about 20% had one in any assay.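 Interpretation: 100, growth as untreated; towards 0, rising growth inhibition; 0, no net growth; 0 to -100, cell death. Compounds scoring below 10 were considered active.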 Unmarked numbers belong to inactive results. Active and inactive are the calls of the source.

With `COc1ccc(-c2conc2-c2ccccc2)cc1`, the growth in assay [1] is 41.6%; in [2] it was 52.7%; in assay [3], 33.2%; in [4], 45.2%; in assay [5] it was 6.72% (active); in [6], 36.5%. The growth in [7] was 33.5%; in assay [8], -14% (active); in assay [9] it was 25.7%; in assay [10] it was 34.4%; in assay [11] it was 32.7%; in [12], 18.1%. For the same compound, the growth in [13] is 27.7%; in assay [14] it was 47.8%; in [15], 38.2%; in assay [16], 26.2%; in [17] it was -28.5% (active); in [18] it was 7.75% (active). For the same compound, the growth in assay [19] was 6.05% (active).

For `COc1cc(/C=C/C(=O)/C=C/c2cc(OC)c3c(c2OC)OCO3)c(OC)c2c1OCO2`, the growth in [1] is 28.1%; in assay [2] it was 87.7%; in assay [3] it was 30.4%; in [4], 57.3%; in [5], 12.9%; in [6], 25.5%. The growth is 29.7% in assay [7]; 43% in assay [8]; 26.5% in [9]; 18.7% in [10]; 15.7% in assay [11]; 2.45% (active) in assay [12]. Further, the growth in assay [13] is 81.8%; in assay [14], 32%; in assay [15], 78.2%; in assay [16], 29.8%; in [17], 0.304% (active); in assay [18], 63.8%. Moreover, the growth in assay [19] was 28.3%.

With `Cc1cc(=O)oc2cc(OC(=O)N3CCN(C)CC3)ccc12`, the growth in assay [1] was 116%; in [2], 99.2%; in assay [3], 97.9%; in assay [4], 85.3%; in assay [5], 125%; in [6], 96.6%. In addition, the growth in assay [7] was 89.7%; in assay [8], 105%; in [9], 104%; in assay [10] it was 97.7%; in assay [11], 108%; in assay [12] it was 103%. Besides, the growth in [13] is 98.7%; in [14], 104%; in [15], 110%; in assay [16], 110%; in assay [17], 106%; in assay [18] it was 99.4%. Besides, in assay [19], the growth is 104%.

As for `CC1Cc2ccccc2N1NC(=O)c1ccc(Cl)c(S(N)(=O)=O)c1` (configuration not stated), the growth is 99.4% in assay [1]; 108% in assay [2]; 96.3% in assay [3]; 83.6% in assay [4]; 101% in assay [5]; 98% in assay [6]. Further, the growth in [7] is 94.5%; in [8] it was 114%; in [9], 95.9%; in assay [10], 86.5%; in assay [11], 101%; in [12], 104%. Moreover, the growth in [13] was 105%; in assay [14], 98.7%; in assay [15], 98.4%; in assay [16], 98.6%; in [17] it was 119%; in assay [18] it was 107%. In assay [19], the growth was 101%.

On to `COc1ccc(OC)c(/C=C/c2nnc(Nc3ccccc3)o2)c1`, for which the growth is 95% in assay [1]; 89.9% in [2]; 90.1% in assay [3]; 94.5% in [4]; 92.5% in [5]; 97.2% in [6]. The growth is 78.3% in [7]; 73.7% in [8]; 87.2% in [9]; 68.3% in [10]; 103% in assay [11]; 105% in assay [12]. In addition, the growth in assay [13] is 93.2%; in assay [14], 102%; in [15], 109%; in assay [16] it was 109%; in assay [17], 103%; in [18], 98.5%. In assay [19], the growth was 94.1%.

As for `O=C(Cc1ccc(F)c(Cl)c1)Nc1cc(C2(C(F)(F)F)CC2)nn1Cc1ccccc1`, the growth in assay [1] is 18.9%; in assay [2] it was 68.1%; in [3], 49.3%; in assay [4], 42.4%; in assay [5], 81%; in [6] it was 35.9%. The growth in [7] is 10.1%; in assay [8], -2.62% (active); in assay [9], 15%; in assay [10], 93%; in assay [11], 75.8%; in [12], 25.3%. For the same compound, the growth in [13] is 91.4%; in [14], 75%; in [15], -13.1% (active); in [16] it was 62.2%; in assay [17], 63.4%; in [18] it was 26.2%. The growth in assay [19] is 56.9%.

Regarding `COc1ccc([C@H]2c3cc(OC)c(OC)cc3C=C(C=O)C2CO)cc1OC` (some centres not stated), the growth was 20.8% in assay [1]; 91.2% in assay [2]; 68% in assay [3]; 68.4% in assay [4]; 73.4% in assay [5]; 57.8% in assay [6]. Further, the growth is 52.4% in assay [7]; 104% in [8]; 56.4% in assay [9]; 49.5% in assay [10]; 61.5% in assay [11]; 60.8% in [12]. Further, the growth in assay [13] was 106%; in [14] it was 63.5%; in assay [15] it was 73.3%; in [16] it was 34.1%; in assay [17], -30.6% (active); in assay [18], 14.2%. For the same compound, the growth in assay [19] is 70.8%.

On to `Cc1ncc(C(=O)Nc2ccc(CN3CCN(C)CC3)c(C(F)(F)F)c2)cc1C#Cc1ccc(N)nc1`, for which the growth is -55% (active) in [1]; 9.23% (active) in assay [2]; 2.89% (active) in assay [3]; -27% (active) in assay [4]; -28.2% (active) in assay [5]; -20% (active) in assay [6]. Moreover, the growth in assay [7] is -71.1% (active); in assay [8], -64.1% (active); in [9], 18.6%; in [10] it was 25.9%; in assay [11], 1.1% (active); in assay [12], 19.8%. Also, the growth in [13] was 10.4%; in [14] it was 12%; in assay [15] it was 16.7%; in [16], -25% (active); in assay [17], 18.6%; in assay [18], -20% (active). In addition, the growth in assay [19] was 9.79% (active).
